According to PubChem BioAssay AID504374 (National Center for Advancing Translational Sciences (NCATS), 2011):
Screen size: about 1,500 compounds; about 100 (6.7%) were called active. Roughly 7% stayed inconclusive and do not appear here. The call rests on the fitted dose curve; in most records, active means well fitted inhibition curve with a large enough effect; inconclusive means small, poorly fitted or top-dose-only effect, or effect the other way; inactive means flat fitted curve, though single readings scatter. The sample as a whole holds a higher share of actives than the screen did.

These compounds were tested against Runt-related transcription factor 1 (Homo sapiens) + Core-binding factor subunit beta (Homo sapiens) (UniProt Q01196+Q13951) (assay: qHTS Assay for Compounds Blocking the Interaction Between CBF-beta and RUNX1 for the Treatment of Acute Myeloid Leukemia: Hit Validation). Details: AlphaScreen CBFb-His/RUNX1-biotin binding; series mostly up to 59.8 µM; activity, negative = inhibition: at the top concentration.
Procedure, shortened: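 AlphaScreen proximity assay: His-tagged CBF-beta and biotinylated RUNX1 (30 nM each) preincubated 20 min, then compound 15 min, then nickel and streptavidin beads 90 min, all at room temperature; signal read at […]em 440 nm.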
Further: nearly all actives have a fitted effect of over 60% in size.
On the % scale 0 is the no-effect control and ±100 the full control effect; potency means the concentration at half of the fitted maximal effect.

Chain of Runt-related transcription factor 1 (Homo sapiens) + Core-binding factor subunit beta (Homo sapiens) (Q01196 whole entry, looked up): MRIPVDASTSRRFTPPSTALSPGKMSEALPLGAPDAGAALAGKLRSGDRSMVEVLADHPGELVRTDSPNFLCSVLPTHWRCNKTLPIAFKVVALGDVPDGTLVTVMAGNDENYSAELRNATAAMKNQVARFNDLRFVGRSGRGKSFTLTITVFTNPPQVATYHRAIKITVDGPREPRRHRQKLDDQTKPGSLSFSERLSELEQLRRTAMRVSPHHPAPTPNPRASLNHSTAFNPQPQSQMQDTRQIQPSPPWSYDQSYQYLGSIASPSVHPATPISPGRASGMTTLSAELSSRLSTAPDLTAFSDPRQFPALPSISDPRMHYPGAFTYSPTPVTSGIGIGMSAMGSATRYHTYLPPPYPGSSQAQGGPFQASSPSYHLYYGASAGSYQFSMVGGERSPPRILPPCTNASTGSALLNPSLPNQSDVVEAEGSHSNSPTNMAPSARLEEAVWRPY
Chain of Runt-related transcription factor 1 (Homo sapiens) + Core-binding factor subunit beta (Homo sapiens) (Q13951 whole entry, looked up): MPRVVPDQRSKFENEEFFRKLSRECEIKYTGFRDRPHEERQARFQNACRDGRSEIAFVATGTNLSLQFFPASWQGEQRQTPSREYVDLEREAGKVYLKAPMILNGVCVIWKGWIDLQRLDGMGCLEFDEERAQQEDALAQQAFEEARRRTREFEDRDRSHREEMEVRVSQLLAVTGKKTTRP

| Compound | activity, negative = inhibition | Potency |
| --- | --- | --- |
| CC1(C)CC(=O)C2=C(C1)OC(N)=C(C#N)[C@@H]2c1ccccc1[N+](=O)[O-] | -5.53% (inactive) | – |
| O=[N+]([O-])c1cc2c(cc1/C=N/n1c(-c3ccccn3)n[nH]c1=S)OCO2 | – | 10 µM (active) |
| O=C(COc1ccc([N+](=O)[O-])cc1Cl)N1CCOCC1 | 2.71% (inactive) | – |
| COC(=O)[C@H](CCSC)NC(=O)Nc1cc(OC)cc(OC)c1 | -12.2% (inactive) | – |
| COc1ccc(/C(C#N)=C/c2ccccn2)cc1 | 9.94% (inactive) | – |
| Cc1ccc(NC(=S)Nc2ccccn2)cc1C | -4.63% (inactive) | – |
| CC1=NN(c2ccccc2)C(=O)/C1=C/C=C/c1ccc(N(C)C)cc1 | – | 1.12 µM (active) |
| CC(C)(C)c1ccc(NC(=O)c2ccsc2)cc1 | 6.68% (inactive) | – |
| COc1ccc(N/C=C2\C(=O)c3c(sc(C)c3C)N(C)S2(=O)=O)cc1 | 1.6% (inactive) | – |
| O=C(OCC1OC(OC(=O)c2cc(O)c(O)c(OC(=O)c3cc(O)c(O)c(O)c3)c2)[C@@H](OC(=O)c2cc(O)c(O)c(OC(=O)c3cc(O)c(O)c(O)c3)c2)C(OC(=O)c2cc(O)c(O)c(OC(=O)c3cc(O)c(O)c(O)c3)c2)C1OC(=O)c1cc(O)c(O)c(OC(=O)c2cc(O)c(O)c(O)c2)c1)c1cc(O)c(O)c(OC(=O)c2cc(O)c(O)c(O)c2)c1 (stereo partly drawn) | – | 0.398 µM (active) |
| Nc1ccc(N)c(C(=O)O)c1 | – | 0.794 µM (active) |
| CCN(CC)CCN1C(=O)C(=O)/C(=C(/O)c2ccc3c(c2)CC(C)O3)C1c1ccc(OC)cc1 (stereo not drawn) | -3.3% (inactive) | – |
| Nc1nc(Nc2ccccc2)nc(NCCO)c1[N+](=O)[O-] | -6.03% (inactive) | – |
| Cc1ccc(C)c(N2CCN(c3ccncc3N)CC2)c1 | -11.1% (inactive) | – |
| Nc1ncccc1OCc1ccc(Cl)c(Cl)c1 | -2.93% (inactive) | – |
| CCCc1nc2sc3ccccc3c(=O)c2c(=O)n1Cc1ccc(OC)cc1 | 4.52% (inactive) | – |
| Cc1ccc(Cl)cc1NC(=S)N(CCN(C)C)C(C)c1ccccn1 (stereo not drawn) | – | 5.46 µM (active) |
| Cc1oc(S(=O)(=O)N2CCCCC2)cc1NC(=O)Nc1ccc(F)cc1 | -4.08% (inactive) | – |
| N#Cc1cnn(-c2ccccc2)c1NC(=O)CN1CCOCC1 | 0.441% (inactive) | – |
| CC1=NN(c2nc3ccccc3s2)C(O)(C(F)(F)F)C1 (stereo not drawn) | -0.882% (inactive) | – |
| O=c1oc2c(O)c(O)cc3c(=O)oc4c(O)c(O)cc1c4c23 | – | 0.158 µM (active) |
| CC(=O)NNC(=S)Nc1cccc(F)c1 | -2.31% (inactive) | – |
| COc1ccc(NC(=O)c2cccs2)cn1 | 4.88% (inactive) | – |
| O=C(CN1CCCc2ccccc21)N1CCc2ccccc21 | 7.88% (inactive) | – |
| O=C(Nc1ccccc1)NC1CCCCNC1=O (stereo not drawn) | 1.23% (inactive) | – |
| COc1ccccc1CC(=O)Nc1cccc(C(=O)Nc2nccs2)c1 | -6.81% (inactive) | – |

| Compound | activity, negative = inhibition | Potency |
| --- | --- | --- |
| CC(C)(C)C(=O)Nc1ccc(NC(=O)C(C)(C)C)cc1 | 10.3% (inactive) | – |
| Cc1onc(-c2c(F)cccc2Cl)c1C(=O)Nc1ccccc1N1CCOCC1 | -11.4% (inactive) | – |
| CCOC(=O)Cc1csc(NC(=O)Cc2ccc(Br)cc2)n1 | -4.76% (inactive) | – |
| COC(=O)c1ccc(OC)c(OC)c1Cl | -1.98% (inactive) | – |
| COc1ccc(NS(=O)(=O)c2ccc3c(c2)CCO3)cc1 | -11.6% (inactive) | – |
| O=C(/C=C/c1ccccc1)c1c[nH]c2ccccc12 | -1.47% (inactive) | – |
| Nc1nc(-c2ccccc2)c(N=Nc2ccccc2Cl)s1 | – | 4.34 µM (active) |
| NNC(=O)c1ccc(COCC(F)(F)C(F)F)cc1 | -1.86% (inactive) | – |
| O=C(NN1C(=O)CSC1=S)C(=O)NN1C(=O)CSC1=S | – | 8.91 µM (active) |
| CCOC(=O)/C(C#N)=C/c1ccc(OC(=O)c2ccccn2)cc1 | – | 3.86 µM (active) |
| COC(=O)CC1C(=O)NCCN1C(=S)Nc1ccc(F)cc1 (stereo not drawn) | 0.286% (inactive) | – |
| O=C(NC(=S)NNC(=O)c1ccccc1O)c1ccco1 | – | 1.26 µM (active) |
| CC(=O)c1cc(C#N)c(SCc2ccccn2)nc1C | -7.25% (inactive) | – |
| COC(=O)c1ccc(Cn2cc([N+](=O)[O-])cn2)cc1 | -7.08% (inactive) | – |
| CN(C)C(=O)Nc1ccccc1 | -3.42% (inactive) | – |
| Cc1ccccc1Nc1ncc(C#N)c(N)n1 | -0.858% (inactive) | – |
| Cc1onc(-c2ccccc2)c1C(=O)NC(=S)NNC(=O)c1ccco1 | -9.63% (inactive) | – |
| COc1ccc(/C=N/NC(=O)Cn2ccnc2C)cc1OC | -9.74% (inactive) | – |
| O=C(O)c1nccnc1C(=O)Nc1ccc(S(=O)(=O)N2CCOCC2)cc1 | -6.89% (inactive) | – |
| N#CC(C#N)=Cc1ccc(OC(=O)c2ccccn2)cc1 | – | 6.12 µM (active) |
| O=C(O)COCC(=O)N1CCN(C2c3ccccc3-c3ccccc32)CC1 | -2.67% (inactive) | – |
| C[N+](C)(C)CCCN(Cc1ccc2c(c1)OCO2)C(=O)NC1CCCCC1 | -8.77% (inactive) | – |
| CCOC(=O)N1CCC(NC(=O)CCCC(=O)O)CC1 | 6.93% (inactive) | – |
| FC(F)(F)c1cccc(-n2c(Cn3nnc4ccccc43)n[nH]c2=S)c1 | 7.14% (inactive) | – |
| Cc1ccccc1-c1noc(-c2ccccc2C(=O)NCC2CCCO2)n1 (stereo not drawn) | -6.51% (inactive) | – |
| COC(=O)C(=Cc1ccccc1[N+](=O)[O-])C(=O)OC | -2.17% (inactive) | – |

| Compound | activity, negative = inhibition | Potency |
| --- | --- | --- |
| COc1ccc(NC(=O)CSc2ccc(-c3ccccn3)nn2)cc1OC | – | 4.47 µM (active) |
| NCCc1ccc(O)c(O)c1 | -10.7% (inactive) | – |
| S=c1[nH]ccn1-c1ccccc1Cl | -10.1% (inactive) | – |
| Cc1onc(-c2c(F)cccc2Cl)c1C(O)c1ccc(F)cc1 (stereo not drawn) | 7.39% (inactive) | – |
| COCCn1c(-c2ccc(Cl)cc2)nc2oc3cc(OC)ccc3c(=O)c2c1=O | -1.81% (inactive) | – |
| CCCN(CCC)C(=O)CC(c1ccccc1)c1ccco1 (stereo not drawn) | 12.8% (inactive) | – |
| CCOc1ccc(Nc2c3ccccc3nc3ccccc23)cc1 | -13% (inactive) | – |
| Cc1c(C(=O)/C=C/N(C)C)nnn1-c1ccc(Cl)c(Cl)c1 | 4.52% (inactive) | – |
| O=C(c1ccc(Cn2cc(Cl)c([N+](=O)[O-])n2)cc1)N1CCN(Cc2ccccc2)CC1 | -5.87% (inactive) | – |
| COC(=O)CC1=C(C(=O)OC)[C@@H](c2ccccc2[N+](=O)[O-])C(C#N)=C(N)O1 | 3.04% (inactive) | – |
| CCOC(=O)N1CCC(NS(=O)(=O)c2ccc(C)c(Cl)c2)CC1 | -2.28% (inactive) | – |
| CCOC(=O)Cc1csc(NC(=O)Nc2cccc(OC)c2)n1 | 6.65% (inactive) | – |
| O=c1c(-c2cc(O)c(O)c(O)c2)coc2cc(O)c(O)c(O)c12 | – | 0.447 µM (active) |
| CCOC(=O)c1c2c([nH]c(=S)c1C#N)CCCC2 | -3.85% (inactive) | – |
| O=C(O)/C=C/C(=O)Nc1ccc(Cl)cc1C(=O)c1ccccc1 | -3.57% (inactive) | – |
| Cc1cc(OCC(=O)c2cccc(C(F)(F)F)c2)n2cnnc2n1 | 1.34% (inactive) | – |
| Oc1ccc(/C=N/NC(=S)Nc2cccnc2)c(O)c1 | – | 1.58 µM (active) |
| CCn1c(NC(=O)C(C)C)c(-c2cccs2)c(=O)c2ccccc21 | -7.71% (inactive) | – |
| C/C(O)=C(\C#N)P(=O)(c1ccccc1)c1ccccc1 | 10.4% (inactive) | – |
| O=[N+]([O-])c1ccc(O)c(/C=N/NC2=NS(=O)(=O)c3ccccc32)c1 | – | 2.82 µM (active) |
| CSc1ccc(NC(=O)Nc2cc(C)ccn2)cc1 | -4.53% (inactive) | – |
| Cc1cccc(CC(=O)c2c[nH]c3ccccc23)c1 | -8.61% (inactive) | – |
| COC(=O)[C@H](C)NC(=O)NCc1ccccc1 | -3.2% (inactive) | – |
| NCC(=O)Nc1ccc(Cl)cc1C(=O)c1ccc[nH]1 | – | 3.55 µM (active) |
| CCOC(=O)N1CCC(NS(=O)(=O)c2ccccc2)CC1 | -16.1% (inactive) | – |
| N#Cc1ccc(S(=O)(=O)N2CCCN(c3ccc(C(F)(F)F)cn3)CC2)cc1 | 3.3% (inactive) | – |
